These results are taken from PubChem BioAssay AID1347142 (National Center for Advancing Translational Sciences (NCATS), 2019).

Each structure is given as a SMILES string. Inconclusive results are not listed. The source made the active and inactive calls. Calls follow the shape of the dose curve; as a rule, active = well fitted inhibition curve with a large enough effect; inconclusive = small, poorly fitted or top-dose-only effect; inactive = no such curve, though single readings can be large or run the other way.
Also: nearly all actives have a fitted effect of over 80% in size.
Potency is read from the fitted curve at half-maximal effect.

In the assay the target is N-terminal Xaa-Pro-Lys N-methyltransferase 1 (Homo sapiens) (UniProt Q9BV86). The assay is described as follows: qHTS Assay for Inhibitors of N-terminal methyltransferase 1 (NTMT1): ThioGlo3 Assay Confirmatory Screen, Round 1. To be noted: NTMT1 SAHH-coupled ThioGlo3 fluorescence, 30 min; series mostly up to 56.8 µM. In outline: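 Human NTMT1 at 125 nM was preincubated 1 min at room temperature with compounds at various concentrations or 1 uM RCC1-6 control. Substrate mix (100 uM SAM, 10 uM SAHH, 15 uM ThioGlo3) was added, and fluorescence (Ex 340/Em 450 nm) was read at start and after 30 min, normalized to background.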
Chain of N-terminal Xaa-Pro-Lys N-methyltransferase 1 (Homo sapiens) (Q9BV86 whole entry, looked up): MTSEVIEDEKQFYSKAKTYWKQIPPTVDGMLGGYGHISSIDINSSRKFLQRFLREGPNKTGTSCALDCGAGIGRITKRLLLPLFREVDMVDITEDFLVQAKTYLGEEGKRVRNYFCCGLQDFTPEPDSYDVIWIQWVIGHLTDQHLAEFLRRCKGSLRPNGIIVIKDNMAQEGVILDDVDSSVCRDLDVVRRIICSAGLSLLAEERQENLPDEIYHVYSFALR
For orientation: In qHTS, concentration-response curves come from the screen itself.
Consider `Nc1nc(Cl)nc2c1ncn2[C@@H]1O[C@H](CO)[C@H](O)[C@H]1O`, for which the Potency result is “inactive”.
Consider `OC[C@@H]1O[C@H](n2cnc3c(SCc4ccccc4)ncnc32)[C@H](O)[C@H]1O`, for which the Potency result is “inactive”.
In the case of `COc1cc2nc(N3CCN(C)CC3)nc(NCCCN(C)C)c2cc1OC` it was 27.1 µM (active).
As for `CSc1ncnc2c1ncn2C1OC(CO)C(O)C1O` (stereo not given), the Potency result was “inactive”.
In the case of `CNc1ncnc2c1ncn2[C@@H]1O[C@H](CO)[C@@H](O)[C@H]1O` it was “inactive”; in that of `COc1cc2c(NC3CCN(C4CCCCC4)CC3)nc(N3CCCCC3)nc2cc1OCCCN1CCCCC1`, 24.1 µM (active); in that of `COc1cc2nc(NC3CCN(C)CC3)nc(NC3CCN(C)CC3)c2cc1OC`, 27.1 µM (active).
For `COc1cc2nc(N(C)C)nc(NC3CCN(C)CC3)c2cc1OC` the value was 24.1 µM (active); for `CNC(=O)[C@H]1O[C@H](n2cnc3c(NCc4cccc(I)c4)nc(Cl)nc32)[C@@H](O)[C@@H]1O`, “inactive”.
In the case of `CNc1nc(N2CCCN(C)CC2)nc2cc(OC)c(OC)cc12` it was 27.1 µM (active); in that of `COc1cc2c(NC3CCN(C(C)C)CC3)nc(N3CCC(F)(F)CC3)nc2cc1OCCCN1CCCC1`, 24.1 µM (active); in that of `OC[C@@H]1O[C@@H](n2cnc3c(NC4CCCC4)ncnc32)[C@H](O)[C@H]1O`, “inactive”.
For `COc1cc2nc(N3CCN(C)CC3)nc(N3CCN(C(C)=O)CC3)c2cc1OC`, the Potency is 21.5 µM (active).
In the case of `CCCCC#Cc1nc(NC)c2ncn([C@@H]3O[C@@H](CO)[C@H](O)[C@H]3O)c2n1` it was “inactive”; in that of `COc1cc2c(NC3CCN(C4CCCCC4)CC3)nc(N3CCCN(C)CC3)nc2cc1OCCCN1CCCCC1`, 24.1 µM (active).
